# Hits are enriched below; roughly 18% of the tested compounds scored in any of these assays.
# DT40 TDP1 CPT = qHTS for Inhibitors of human tyrosyl-DNA phosphodiesterase 1 (TDP1): qHTS in cells in presence of CPT | chicken DT40 Tdp1-/-;hTDP1 cells + 20 nM CPT, ATP luminescence, 48 h | Potency, µM (highest dose often 46.2 µM), for inactives: at the top dose activity change, negative = growth inhibition, usual class: inhibitors | 420,000 tested, 12% active | AID 686979, 2013; note: nearly all actives have a fitted effect of over 55% in size
#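 Chicken DT40 Tdp1-/- cells stably complemented with human TDP1 were seeded at 400 cells/well in medium containing 20 nM camptothecin, exposed to pin-transferred compounds, and grown at 37 °C for at least 48 hr. Viability was read as ATP luminescence.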
# GCN5L2 inh = qHTS Assay for Inhibitors of GCN5L2; Histone acetyltransferase KAT2A (Homo sapiens), Q92830; GCN5L2 HAT assay, ThioGlo1 CoA-SH fluorescence; Potency, µM (titrated, usually from 58.9 µM), inactives show top-dose activity change, negative = inhibition, actives largely listed as inhibitors; AID 504327, 2011; 390,000 tested, 0.21% active
#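 GCN5L2 (20nM final) in 50mM HEPES, 0.1mM EDTA pH 7.5, 0.01% Tween-20 was preincubated 15 min at room temperature with compound, then given ThioGlo1 (50uM), H3(1-25) peptide (75uM) and acetyl-CoA (70uM); CoA-thiol fluorescence (Ex340/Em540) was read at 0 and 20 min.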
# VDR inhibitor = Inhibitors of the vitamin D receptor (VDR): qHTS | AID 504847, 2011 | 400,000 tested, 0.93% active | VDR-SRC2-3 peptide fluorescence polarization, 2 h | Potency, µM, for the others: max response, negative = inhibition, usual class: inhibitors
# Target sequence (P11473 whole entry, looked up): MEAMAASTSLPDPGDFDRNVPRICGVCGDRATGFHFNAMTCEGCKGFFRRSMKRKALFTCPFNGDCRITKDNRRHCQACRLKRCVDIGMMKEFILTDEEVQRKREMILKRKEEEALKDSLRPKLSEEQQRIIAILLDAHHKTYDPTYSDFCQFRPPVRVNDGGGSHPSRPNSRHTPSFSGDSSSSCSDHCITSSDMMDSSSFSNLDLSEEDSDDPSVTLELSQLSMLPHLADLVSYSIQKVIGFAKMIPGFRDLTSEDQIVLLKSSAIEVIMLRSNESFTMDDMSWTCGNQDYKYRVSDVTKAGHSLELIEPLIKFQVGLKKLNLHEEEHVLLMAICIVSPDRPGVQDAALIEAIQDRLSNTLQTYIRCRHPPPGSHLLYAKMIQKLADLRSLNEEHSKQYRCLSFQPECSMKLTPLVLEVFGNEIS
#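 The screen uses fluorescence polarization to detect compounds that interfere with recruitment of the SRC2-3 coactivator peptide to VDR; plates are read after 2 h at room temperature.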
# PLK1 PBD inh = qHTS for Inhibitors of PLK1-PDB (polo-like kinase 1 - polo-box domain): Primary Screen; Serine/threonine-protein kinase PLK1 (Homo sapiens), P53350; Plk1 PBD binding of FITC phosphopeptide, fluorescence polarization; Potency, µM, for inactives: max response, negative = inhibition, actives largely listed as inhibitors; 360,000 tested, 2.8% active; note: series mostly up to about 57 µM; nearly all actives have a fitted effect of over 65% in size
# TDP1 inh = qHTS Assay for Inhibitors of Tyrosyl-DNA Phosphodiesterase (TDP1) | recombinant TDP1, AlphaScreen DNA substrate cleavage | Potency, µM (series often up to 130 µM), for inactives: at the top dose activity change, negative = inhibition, usual class: inhibitors | Tyrosyl-DNA phosphodiesterase 1 (Homo sapiens), Q9NUW8 | 350,000 tested, 0.28% active | AID 485290, 2010; note: nearly all actives have a fitted effect of over 40% in size
#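 Enzyme-compound mixtures sat 15 min at room temperature, followed by a 5 min reaction with 15 nM final substrate and 10 min with AlphaScreen beads. Recombinant human Tdp1 was used at 1 nM final.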
# DT40 TDP1 no CPT = qHTS for Inhibitors of human tyrosyl-DNA phosphodiesterase 1 (TDP1): qHTS in cells in absence of CPT; Potency, µM (titrated, usually from 46.2 µM), without a hit: at the highest dose activity change, negative = growth inhibition, most hits filed as inhibitors; AID 686978, 2013; DT40 Tdp1-/- hTDP1 cells, no CPT, ATP luminescence, 48 h; 420,000 tested, 15% active; note: nearly all actives have a fitted effect of over 55% in size
#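 Luminescent ATP content (CellTiter-Glo) served as the growth readout. Knockout chicken DT40 cells expressing human TDP1 were exposed to compounds without camptothecin for a minimum 48 hr at 37 °C.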
# The depositor's hits bear a star; u = inconclusive; x = no result shown; [ ] = dose if it differs, or a comment. Calls come from the whole dose curve; as a rule, active = well fitted curve in the direction sought with a large enough effect; inconclusive = small, poorly fitted or top-dose-only effect, or another doubt; inactive = no such curve, though single readings can be large; an effect the other way counts as inactive or inconclusive. % is set by controls: 0 for no effect and ±100 for the full control effect; potency is the fitted concentration of half-maximal effect.
SMILES,DT40 TDP1 CPT,GCN5L2 inh,VDR inhibitor,PLK1 PBD inh,TDP1 inh,DT40 TDP1 no CPT
Cn1cc(CNCc2ccc(OC(F)(F)F)cc2)c(-c2ccc3c(c2)OCCO3)n1,7.3µM*,-3%,2%,-3%,4%,2.6µM*
COc1ccccc1CNC(=O)C1CCN(S(=O)(=O)c2c(C)noc2/C=C/c2cccs2)CC1,18µM*,-5%,-21%,x,0%,18µM*
COc1ccc(-c2cccc(NS(=O)(=O)c3ccc(NC(C)=O)cc3)c2)nn1,18µM*,-10%,2%,x,7%,15µM*
CC(=O)N1CC=CC1(C)C(=O)NCC1CC1 (stereo not drawn),x,x,x,x,-4%,x
CCCCc1ncc(CN2CCC(n3nccc3NC(=O)c3ccccc3OC)CC2)[nH]1,u,-3%,u,24µM*,2%,15µM*
COc1ccc(CCNC(=O)Nc2ccc([N+](=O)[O-])cc2)cc1OC,u,14%,-1%,-5%,3%,u
NC(=O)CCC(NS(=O)(=O)c1ccc(Cl)cc1)C(=O)NCc1ccc(Cl)cc1 (stereo not drawn),u,2%,-1%,-2%,0%,-27%
COCCCn1c(=N)c(C(=O)NCC2CCCO2)cc2c(=O)n3ccccc3nc21 (stereo not drawn),0%,-21%,5%,-10%,1%,-11%
Cc1sc2ncnc(N3CCC(C(=O)NNC(=O)COc4ccc(Br)cc4)CC3)c2c1C,u,-6%,7%,1%,2%,23µM*
COc1ccc2c(c1)C=C/C2=C\c1ccc(N(C)C)cc1,-70%,x,x,x,x,u
O=C1NN(c2ccccc2)C(=O)C1=Cc1ccccc1O,14%,x,x,27µM*,x,-16%
CN(C)CCN=Cc1c(O)n(-c2ccc(S(=O)(=O)N3CCOCC3)cc2)c(=O)c2ccccc12,-3%,-5%,12%,-16%,2%,-13%
Brc1cccc(-c2nc3cccnc3nc2-c2cccc(Br)c2)c1,u,1%,-11%,-10%,x,16µM*
CCCCCCCCC#CCC#CCC#CCCCC(=O)O,5%[4.12 µM],4%,-24%,x,u,-8%[4.12 µM]
COc1ccc(NC(C)=O)cc1S(=O)(=O)NCc1ccc2c(c1)OCO2,-10%,x,x,-11%,x,-17%
CCCC(C)(C)C(=O)N1CCC1(C)C(=O)Nc1cccc2ccccc12 (stereo not drawn),21µM*,x,x,4%,x,10µM*
COc1ccc(CC(=O)Nc2ccc3nc(Nc4cccc(Cl)c4)cc(C)c3c2)cc1OC,18µM*,-12%,5%,x,6%,16µM*
C[n+]1ccn(CC(=O)c2cccs2)c1,14%,-9%,u,-12%,x,-10%
Cc1ccccc1NC(=O)Cc1nc(-c2c[nH]c(C(=O)N3CCCC3)c2)cs1,18µM*,-7%,-16%,-6%,6%,u
Cc1cc(C)n2c(Nc3ccccc3)c(-c3ccc(C)o3)nc2n1,u,x,7%,x,4%,u
CSCc1cc(N2CCCC2)nc(-c2ccccc2)n1,8%,-8%,-15%,-3%,6%,u
Fc1ccc(Cn2nnnc2C(c2cccs2)N2CCN(C3CCCCC3)CC2)cc1 (stereo not drawn),15µM*,-6%,-10%,6%,-2%,16µM*
CCCCCOC(=O)CSc1ncnc2sc3c(c12)CCC(C)C3 (stereo not drawn),-15%,-11%,-11%,x,x,-11%
CCCCn1nnnc1C(c1cc2ccccc2o1)N1CCN(CCN(C)C)CC1 (stereo not drawn),u,x,x,3%,x,21µM*
Fc1ccc(-n2cc(CNCCc3cccnc3)c(-c3ccccc3Cl)n2)cc1,15µM*,-1%,-5%,-8%,-5%,23µM*
SMILES,DT40 TDP1 CPT,GCN5L2 inh,VDR inhibitor,PLK1 PBD inh,TDP1 inh,DT40 TDP1 no CPT
CCCC(=O)N(c1ccc(OCC)cc1)S(=O)(=O)c1ccc2c3c(cccc13)C(=O)N2C,15µM*,-17%,0%,7%,-4%,13µM*
Nc1ncnc2c1ncn2[C@@H]1O[C@H](C(=O)Nc2ccc(C(=O)N3CCCCC3)cc2)[C@@H](O)[C@H]1O,3%,x,x,-2%,x,6%
CC(OC(=O)CCCC(=O)Nc1ccc(F)cc1)C(=O)c1ccccc1 (stereo not drawn),-1%,-1%,-17%,5%,x,-13%
O=C(Nc1nc2n(n1)C(c1ccccc1)C=C(c1ccccc1)N2)c1ccco1 (stereo not drawn),6%,-7%,2%,-11%,4%,11%
Cc1nn(CCCC(=O)Nc2cccnc2)c(C)c1[N+](=O)[O-],8%,-8%,1%,1%,2%,-4%
O=C(NC(O)C(=O)c1ccc(F)cc1)c1ccc(F)cc1 (stereo not drawn),u,1%,-26%,0%,x,u
CCOC(=O)/C(=C/c1c(C)n(C)c2ccc([N+](=O)[O-])cc12)C(C)=O,u,-6%,u,-25%,3%,9.2µM*
O=C(N/N=C/C(Br)=C/c1ccccc1)c1n[nH]c2c1CCC2,2.6µM*,2%,u,u,4%,4.1µM*
Cc1ccsc1C1CC(=O)OC2=C1C(=O)CC(C)(C)C2 (stereo not drawn),x,-9%,x,x,-1%,x
CCC1CN(C(=O)NCc2ccc(F)cc2)c2ccccc2O1 (stereo not drawn),u,0%,14%,1%,1%,u
Oc1ccccc1Nc1nc(NCC2CCCO2)c2ccccc2n1 (stereo not drawn),16µM*,0%,6%,-5%,5%,26µM*
CCOC(=O)C1CCCN(C(=O)c2cc(C#N)cs2)CC1 (stereo not drawn),1%,x,x,2%,x,5%
COc1ccccc1NC(=O)c1cc2ccccc2o/c1=N\O,21µM*,u,-10%,u,x,21µM*
CC(=O)N1c2ccccc2C(=O)C1N1CCN(c2ccc(F)cc2)CC1 (stereo not drawn),u,-19%,7%,x,3%,15µM*
CC(C)CC(=O)NCc1nc2cccnc2n1Cc1ccccc1,2%,-3%,4%,x,-1%,-17%
O=C1CCC(C(=O)NCc2cccnc2)N1 (stereo not drawn),u,3%,-18%,30µM*,2%,u
COc1cc(-c2nn3c(C4CCCCC4)nnc3s2)cc(OC)c1OC,u,1%,4%,u,5%,21µM*

# Screens: PubChem BioAssay, National Center for Advancing Translational Sciences (NCATS)
